Assay results published in PubChem BioAssay.
The source made the active and inactive calls.

Tests used:
[1] = optical density shifts of acrAB sulA E. coli – strain DRC41, OD650, 48 h, E. coli filamentation inducer project, primary screen (AID 1152); settings: higher = more signal, called active from +8 up or from −8 down;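 note: E. coli MC1000 strain DRC41 lacking acrAB efflux pump and sulA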
[2] = probe aLefty1 binding on compound microarray – biochemical, small-molecule microarray, 635/667 nm fluorescence, primary screen (AID 1153); settings: higher = more signal;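 note: score merges spot fluorescence with signal-to-noise ratio from the scanned slide images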
[3] = plasmodial surface anion channel blockers, osmotic lysis – cell-based, P. falciparum Indochina, OD700, 1 h, primary screen (AID 1154); settings: P. falciparum Indochina infected RBC osmotic lysis, higher = more signal, called active from +8 up or from −8 down
[4] = plasmodial surface anion channel blockers, osmotic lysis – cell-based, P. falciparum Indochina, OD700, 2 h, primary screen (AID 1155);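 note: lysis reports solute entry through the parasite surface anion channel PSAC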; settings: P. falciparum Indochina infected erythrocytes, higher = more signal, called active from +8 up or from −8 down
[5] = changes in parasitized red cell lysis, either direction – P. falciparum Indochina, OD700, 3 h, PSAC antagonist project, primary screen (AID 1156); settings: P. falciparum-infected erythrocytes, osmotic lysis, higher = more signal, called active from +8 up or from −8 down
[6] = plasmodial surface anion channel blockers, osmotic lysis – cell-based, P. falciparum Indochina, OD700, 18 h, primary screen (AID 1157); settings: P. falciparum Indochina infected erythrocytes, osmotic lysis OD700, 18 h; higher = more signal, called active from +8 up or from −8 down
[7] = S6 kinase pathway phospho-S6 level changes – cell-based, A549, cytoblot, luminescence, serum-stimulated, primary screen (AID 1158); settings: 5 h, higher = more signal;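 note: serum-stimulated A549 lung adenocarcinoma cells; signal is phosphorylated S6 detected by cytoblot immunostaining with HRP secondary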
[8] = target: NADPH oxidase 2 (Homo sapiens) (UniProt P04839); test: compounds shifting NOX2 Amplex Red fluorescence – cell-based, HEK293-NOX2, PMA-stimulated, NOX inhibitor project, primary screen (AID 1159); settings: 45 min, higher = more signal, called active from +8 up or from −8 down; note: test concentration not given here
Sequence of NADPH oxidase 2 (Homo sapiens) (P04839 whole entry, looked up): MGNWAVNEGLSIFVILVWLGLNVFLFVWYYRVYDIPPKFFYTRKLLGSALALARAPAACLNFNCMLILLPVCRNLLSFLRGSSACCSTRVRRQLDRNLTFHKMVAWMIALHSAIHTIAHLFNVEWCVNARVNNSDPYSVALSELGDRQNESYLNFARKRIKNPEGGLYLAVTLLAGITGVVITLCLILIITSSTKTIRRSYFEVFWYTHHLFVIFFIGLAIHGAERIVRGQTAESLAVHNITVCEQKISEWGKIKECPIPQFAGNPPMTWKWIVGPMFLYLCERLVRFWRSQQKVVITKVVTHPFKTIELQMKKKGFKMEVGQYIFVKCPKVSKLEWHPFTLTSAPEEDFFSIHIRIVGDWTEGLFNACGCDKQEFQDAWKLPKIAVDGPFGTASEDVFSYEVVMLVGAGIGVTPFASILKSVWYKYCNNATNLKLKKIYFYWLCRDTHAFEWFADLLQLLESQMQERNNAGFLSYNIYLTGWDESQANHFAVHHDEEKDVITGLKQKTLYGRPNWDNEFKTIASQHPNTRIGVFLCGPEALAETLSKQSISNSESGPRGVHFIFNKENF

[9] = target: NADPH oxidase 4 (Homo sapiens) (UniProt Q9NPH5); test: compounds shifting NOX4 Amplex Red fluorescence – cell-based, HEK293-NOX4, tetracycline-induced, NOX inhibitor project, primary screen (AID 1160); settings: HEK293-NOX4, Amplex Red H2O2 fluorescence, 45 min; higher = more signal, called active from +8 up or from −8 down
Sequence of NADPH oxidase 4 (Homo sapiens) (Q9NPH5 whole entry, looked up): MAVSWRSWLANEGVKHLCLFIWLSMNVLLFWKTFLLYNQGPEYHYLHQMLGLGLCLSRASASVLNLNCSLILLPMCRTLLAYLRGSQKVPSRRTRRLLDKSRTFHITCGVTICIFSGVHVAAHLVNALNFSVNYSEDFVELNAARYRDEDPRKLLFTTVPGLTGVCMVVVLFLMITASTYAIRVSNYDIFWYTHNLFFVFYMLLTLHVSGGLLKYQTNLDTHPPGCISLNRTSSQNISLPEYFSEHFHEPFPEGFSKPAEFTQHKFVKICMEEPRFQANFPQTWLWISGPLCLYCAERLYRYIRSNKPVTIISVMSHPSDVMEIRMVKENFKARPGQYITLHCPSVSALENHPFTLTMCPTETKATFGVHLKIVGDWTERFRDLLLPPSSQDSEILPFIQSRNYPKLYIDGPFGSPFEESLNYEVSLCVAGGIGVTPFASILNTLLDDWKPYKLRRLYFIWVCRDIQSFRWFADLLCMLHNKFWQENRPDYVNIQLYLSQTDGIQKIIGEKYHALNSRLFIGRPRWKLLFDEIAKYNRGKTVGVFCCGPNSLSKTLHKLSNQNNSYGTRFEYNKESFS

[10] = target: NADPH oxidase 5 (Homo sapiens) (UniProt Q96PH1); test: compounds shifting NOX5 Amplex Red fluorescence – cell-based, HEK293-NOX5, NOX inhibitor project, primary screen (AID 1161); settings: HEK293-NOX5, ionomycin, 45 min, higher = more signal
Sequence of NADPH oxidase 5 (Homo sapiens) (Q96PH1 whole entry, looked up): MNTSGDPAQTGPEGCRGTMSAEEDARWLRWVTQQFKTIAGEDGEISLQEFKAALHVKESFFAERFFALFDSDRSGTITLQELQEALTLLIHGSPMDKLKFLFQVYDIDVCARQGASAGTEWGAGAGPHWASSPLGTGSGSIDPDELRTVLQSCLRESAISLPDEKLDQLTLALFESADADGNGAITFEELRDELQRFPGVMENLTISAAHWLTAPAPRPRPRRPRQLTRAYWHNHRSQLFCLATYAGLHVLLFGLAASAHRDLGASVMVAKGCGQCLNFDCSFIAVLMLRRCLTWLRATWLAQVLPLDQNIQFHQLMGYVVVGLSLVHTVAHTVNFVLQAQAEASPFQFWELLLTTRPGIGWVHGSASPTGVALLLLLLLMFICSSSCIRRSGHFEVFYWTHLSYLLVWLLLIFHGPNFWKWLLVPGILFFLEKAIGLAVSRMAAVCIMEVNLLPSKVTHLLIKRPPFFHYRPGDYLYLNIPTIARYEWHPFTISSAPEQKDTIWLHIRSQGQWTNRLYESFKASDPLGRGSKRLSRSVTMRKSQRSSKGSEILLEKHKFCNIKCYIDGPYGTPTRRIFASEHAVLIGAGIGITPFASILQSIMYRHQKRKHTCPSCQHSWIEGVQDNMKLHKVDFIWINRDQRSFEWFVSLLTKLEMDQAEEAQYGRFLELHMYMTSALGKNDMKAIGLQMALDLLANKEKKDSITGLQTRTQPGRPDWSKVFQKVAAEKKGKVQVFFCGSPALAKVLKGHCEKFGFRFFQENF

SMILES | z-score [1] | composite z-score [2] | z-score [3] | z-score [4] | z-score [5] | z-score [6] | z-score [7] | z-score [8] | z-score [9] | z-score [10]
CO[C@H]1O[C@H](CO)[C@@H](OC(=O)Nc2cccc(F)c2)[C@H](OC(=O)Nc2ccccc2-c2ccccc2)[C@@H]1OC(=O)Nc1ccccc1-c1ccccc1 | 0.538 (inactive) | 0.257 | 3.1 (inactive) | 2.23 (inactive) | 0.346 (inactive) | 1.68 (inactive) | 0.0437 | -2.45 (inactive) | -0.551 (inactive) | -0.608
O[C@@H](Cc1ccccc1)[C@@H](/C=C/c1ccccc1)NCc1ccccc1Br | 0.955 (inactive) | 0.0927 | 1.18 (inactive) | 0.411 (inactive) | 1.35 (inactive) | 0.205 (inactive) | 0.747 | -0.175 (inactive) | 0.272 (inactive) | -0.921
COc1ccc([Si](C)(C)[C@@H]2[C@@H](CC(=O)N3Cc4ccccc4C[C@H]3CO)O[C@]3(C(=O)N(Cc4cccc(N5C(=O)COc6ccccc65)c4)c4ccccc43)[C@H]2C)cc1 | 2.59 (inactive) | -0.286 | 4.94 (inactive) | 1.18 (inactive) | -0.0434 (inactive) | 0.208 (inactive) | 4.59 | -0.387 (inactive) | 0.518 (inactive) | 0.827
O=C(NCc1ccccc1)[C@@H]1c2ccccc2C(=O)N(Cc2cc(F)cc(C(F)(F)F)c2)[C@H]1c1ccc(CO)cc1 | 0.363 (inactive) | 0.0455 | 5.82 (inactive) | 1.23 (inactive) | 1.03 (inactive) | 0.156 (inactive) | -0.26 | -2.01 (inactive) | 0.598 (inactive) | -1.58
CO[C@H]1O[C@H](CO)[C@@H](OC(=O)Nc2ccc3c(c2)OCO3)[C@H](OC(=O)Nc2ccc3c(c2)OCO3)[C@H]1OC(=O)Nc1ccc2c(c1)OCO2 | 0.164 (inactive) | 0.457 | 6.86 (inactive) | 1.04 (inactive) | 0.608 (inactive) | 0.519 (inactive) | -0.489 | -1.44 (inactive) | -0.847 (inactive) | -1.69
NC(=O)NCC#Cc1ccc2c(c1)[C@]1(C(=O)N2)[C@H](c2ccccc2OCCO)N2[C@H](c3ccccc3)[C@H](c3ccccc3)OC(=O)[C@H]2[C@@H]1C(=O)N1CCCCCCC1 | 1.01 (inactive) | 2.71 | 1.71 (inactive) | 0.786 (inactive) | 1.19 (inactive) | 0.443 (inactive) | -0.281 | 1.87 (inactive) | 0.893 (inactive) | 0.768
COCC1C2CC[C@H]3C(OCc4ccc(F)cc4C(F)(F)F)OC[C@]4(C)[C@H]3C2=C(CN4C(=O)OC(C)(C)C)[C@H](C)C1COC (stereo not given in full) | -1.06 (inactive) | 0.891 | 2.63 (inactive) | -0.298 (inactive) | 0.16 (inactive) | -0.998 (inactive) | 2.03 | -0.834 (inactive) | -0.934 (inactive) | -3.41
[N-]=[N+]=Nc1ccccc1[C@H]1OC(c2ccc(OCCCO)cc2)=N[C@@]1(CCS(=O)(=O)c1ccccc1)C(=O)N1CCOCC1 | 0.399 (inactive) | 1.48 | 31 (active) | 23.6 (active) | 1.88 (inactive) | 4.6 (inactive) | 0.211 | 0.404 (inactive) | 1.56 (inactive) | 1.36
C=CCOC(=O)[C@@H]1[C@H]2C(=O)O[C@H](c3ccccc3)[C@H](c3ccccc3)N2[C@H](c2ccc(OCCOC(=O)[C@H]3C[C@H]4C(=O)N[C@@H](CC(C)C)C(=O)N4[C@H]3c3cccc(OCCO)c3)cc2)[C@@]12C(=O)Nc1ccc(I)cc12 | -0.0888 (inactive) | 0.185 | 2.85 (inactive) | -0.154 (inactive) | 0.789 (inactive) | -1.24 (inactive) | 0.456 | 1.07 (inactive) | 1.02 (inactive) | 0.73
CCOC(=O)C1=CC[C@@H](c2ccccc2)N(S(=O)(=O)c2ccc(C)cc2)[C@H]1c1ccc(C#N)cc1 | -1.38 (inactive) | 0.161 | 1.92 (inactive) | 0.858 (inactive) | 0.224 (inactive) | 0.705 (inactive) | -0.882 | 0.428 (inactive) | -1.1 (inactive) | 0.0836
COc1ccc([Si](C)(C)[C@@H]2[C@@H](CCO)O[C@]3(C(=O)N(Cc4cccc(N5CCCCC5=O)c4)c4ccccc43)[C@H]2C)cc1 | -0.402 (inactive) | 0.236 | 5.77 (inactive) | 2.69 (inactive) | 0.703 (inactive) | 2 (inactive) | -0.549 | -2.79 (inactive) | -0.322 (inactive) | 1.54
CN1C(=O)C2C=CC(C(O)c3ccc(Br)cc3)N(Nc3ccccc3)C2C1=O (stereo not given) | -0.506 (inactive) | 0.106 | 0.884 (inactive) | 0.708 (inactive) | 0.302 (inactive) | 0.826 (inactive) | -0.595 | -0.592 (inactive) | -4.5 (inactive) | -2.23
CCCC[C@H]1OB(O)C[C@H]2C1=C(COc1ccccc1)C[C@H]1C(=O)N(Cc3ccccc3)C(=O)[C@H]12 | -0.288 (inactive) | 0.179 | 6.03 (inactive) | 1.38 (inactive) | 0.0146 (inactive) | 0.475 (inactive) | -0.056 | -0.0336 (inactive) | 0.143 (inactive) | 0.245
O=C1OCC=C[C@H]2OC34C=CCN(c5ccc6ccccc6c5)C(=O)[C@H]3N(CCO)C(=O)[C@@H]4[C@@H]12 (stereo not given in full) | -0.773 (inactive) | 0.235 | 1.33 (inactive) | 0.796 (inactive) | 0.547 (inactive) | 0.552 (inactive) | -0.572 | 1.53 (inactive) | 1.05 (inactive) | 1.46
COCCOC(=O)N1C(=O)[C@@]2(c3cc(C#Cc4ccc(OC)cc4)ccc31)[C@H](c1ccc(O)cc1)N1[C@H](c3ccccc3)[C@H](c3ccccc3)OC(=O)[C@H]1[C@@H]2C(=O)N1CCN(c2ncccn2)CC1 | 0.714 (inactive) | -0.0601 | 1.45 (inactive) | 0.876 (inactive) | -0.969 (inactive) | 0.59 (inactive) | -0.63 | 1.87 (inactive) | -1.34 (inactive) | -0.0267
C=CCN1C(=O)[C@@]2(O[C@@H](CCO)[C@H]([Si](C)(C)c3ccc(OC)cc3)[C@H]2C)c2cc(N3C(=O)COc4ccccc43)ccc21 | -0.37 (inactive) | 0.0012 | 24.5 (active) | 11.4 (active) | -0.122 (inactive) | 2.68 (inactive) | 0.175 | -0.548 (inactive) | -0.111 (inactive) | 0.0948
COc1ccc([Si](C)(C)[C@H]2[C@H](CC(=O)N3Cc4ccccc4C[C@H]3CO)O[C@@]3(C(=O)N(Cc4cccc(I)c4)c4ccccc43)[C@@H]2C)cc1 | 0.232 (inactive) | 0.0233 | 6.74 (inactive) | 1.38 (inactive) | 2.14 (inactive) | 1.19 (inactive) | 0.452 | -1.36 (inactive) | -0.348 (inactive) | -2.55
CN(C)CCCC[C@@H]1NC(=O)[C@@H]2C[C@H](C(=O)NCc3ccc(F)cc3)[C@H](c3cccc(OCCO)c3)N2C1=O | -0.179 (inactive) | 0.19 | 5.87 (inactive) | 0.995 (inactive) | -1.39 (inactive) | 0.546 (inactive) | 0.612 | 1.85 (inactive) | 1.37 (inactive) | 1.55
CC1CC/C=C\[C@H]2OC34C=CCN(Cn5nnc6ccccc65)C(=O)[C@H]3N(CCCO)C(=O)[C@@H]4C2C(=O)O1 (stereo not given in full) | 1.29 (inactive) | 0.0445 | 0.935 (inactive) | 0.563 (inactive) | -0.264 (inactive) | 0.554 (inactive) | 0.114 | 0.923 (inactive) | -1.82 (inactive) | 1.4
CCOC(=O)C[C@H]1[C@H](OC(=O)c2ccccc2-c2ccccc2)[C@@H](NC(=O)c2ccc(-c3ccccc3)cc2)c2cc(OCCCO)ccc2N1C(=O)c1ccccc1 | 0.657 (inactive) | 0.0121 | 0.568 (inactive) | 0.135 (inactive) | 1.02 (inactive) | 0.157 (inactive) | 1.1 | 0.35 (inactive) | 0.169 (inactive) | 1.46
CCN(CC)c1ccc(N2CC=CC34O[C@@H]5/C=C\CCCOC(=O)C5[C@H]3C(=O)N(CCCO)[C@@H]4C2=O)cc1 (stereo not given in full) | -0.522 (inactive) | 0.235 | 1.78 (inactive) | 0.225 (inactive) | -0.462 (inactive) | 0.308 (inactive) | -0.219 | 0.024 (inactive) | 0.558 (inactive) | 0.931
COc1ccc(CCNC(=O)[C@@]2(C)c3ccccc3C(=O)N(Cc3ccccc3)[C@H]2c2ccc(CO)cc2)cc1 | 1.09 (inactive) | 0.187 | 6.03 (inactive) | 0.219 (inactive) | 0.474 (inactive) | -0.73 (inactive) | 2.24 | -3.58 (inactive) | -3.9 (inactive) | -4.78
O=C1O[C@@H](c2ccccc2)[C@@H](c2ccccc2)N2[C@@H](c3ccc(O)cc3)[C@]3(C(=O)Nc4ccc(C#CCCO)cc43)[C@@H](C(=O)N3CCCCCCC3)[C@H]12 | -0.681 (inactive) | 2.4 | 1.27 (inactive) | 0.654 (inactive) | -0.69 (inactive) | 0.541 (inactive) | -0.364 | 1.15 (inactive) | 0.277 (inactive) | 1.47
Cc1ccccc1/C=C/C=O | 0.871 (inactive) | -0.147 | 0.51 (inactive) | 0.146 (inactive) | -0.0758 (inactive) | 0.231 (inactive) | -0.265 | -0.59 (inactive) | -0.0992 (inactive) | 0.45
O=C1O[C@H](c2ccccc2)[C@H](c2ccccc2)N2[C@H]1[C@@H](C(=O)NC[C@H](O)c1ccccc1)[C@]1(C(=O)Nc3ccc(C#CC4(O)CCCCCC4)cc31)[C@H]2c1ccccc1OCCO | 0.0511 (inactive) | 0.701 | 3.8 (inactive) | 2.21 (inactive) | -0.957 (inactive) | 2.07 (inactive) | -0.0056 | 0.65 (inactive) | 0.267 (inactive) | 1.39
